Assay results as given in PubChem BioAssay AID2102 (Southern Research Specialized Biocontainment Screening …, 2009).
Screen size: about 1,100 compounds; about 210 (19%) were called active. How the calls were made is not given here. Not all results are given here. Results with a measured potency or affinity are listed apart.

Assay: cell viability loss from selected hits – cytotoxicity control for SV40 T antigen inhibitor project, dose response (AID 2102);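 further: cells exposed to compounds for 72 hours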
Conditions: Host cell viability cytotoxicity counter-screen; series mostly up to 50 µM

| Structure (SMILES) | outcome |
| --- | --- |
| COc1ccc(-c2cc(=O)oc3c(O)c(O)ccc23)cc1 | inactive |
| O=C1CCCC/C1=C\Nc1ccc(O)cc1 | inactive |
| O=c1cc(CN2CCN(Cc3ccccc3)CC2)c2ccc(O)c(O)c2o1 | inactive |
| Oc1cnn(-c2ccccc2)c1 | inactive |
| Nc1cc(CN2C(=O)c3ccccc3C2=O)cc(Cl)c1O | inactive |
| COc1cc(/C=N/Nc2ccnc(=O)[nH]2)ccc1O | inactive |
| COc1ccc(NC2CCCN(C(=O)c3ccc(OC)cc3OC)C2)cc1 (configuration not stated) | inactive |
| COc1ccc(NC2CCCN(C(=O)CCn3cccn3)C2)cc1 (configuration not stated) | inactive |
| COc1cc(/C=N/NC(=O)c2c(-c3ccccc3)noc2C)ccc1O | inactive |
| C/C(CC(=O)Nc1ccc2ccccc2c1)=N\NC(=O)c1ccc(O)c(O)c1 | inactive |
| O=C(Nc1ccc(O)cc1)C1CC=CCC1 (configuration not stated) | inactive |
| CC(C)C(=O)c1ccc(O)c(O)c1 | inactive |
| Cc1ccc(S(=O)(=O)N2CCN(CC(=O)N/N=C\c3ccc(O)c(O)c3)CC2)cc1 | inactive |
| CCCSc1nc(O)c(C(c2ccc(OC)c(O)c2)c2c(O)nc(SCCC)n(C)c2=O)c(=O)n1C | inactive |
| COc1cc(Cn2nnc3ccccc32)ccc1O | inactive |
| Cc1ccc2c(c1C)NC(C(=O)O)C1CC=CC21 (configuration not stated) | inactive |
| CC(/C=N/n1c(-c2n[nH]c3c2CCC3)n[nH]c1=S)=C\c1ccco1 | inactive |
| Nc1nc(-c2cccs2)c(NC(=O)c2ccccc2)s1 | inactive |
| O=C1CNC(=S)N1CCc1ccc(O)c(O)c1 | inactive |
| N#CC1=C2SCN(Cc3ccco3)CN2C(=O)CC1c1ccc(Cl)cc1 (configuration not stated) | inactive |
| CCn1c(/C=C/c2ccc(O)c(O)c2)nc2ccccc2c1=O | inactive |
| O=C(N/N=C/c1ccc(O)c(O)c1)c1cc(-c2ccccc2)nc2ccccc12 | inactive |
| O=C(CSc1nc2ccccc2o1)N/N=C/c1ccc(O)c(O)c1 | inactive |
| Cc1cc(SCC(=O)N/N=C/c2ccc(O)c(O)c2)nc2ccccc12 | inactive |
| O=C1ON=C(c2ccccc2)/C1=C/c1ccc(O)c(O)c1 | inactive |
| O=C1C=CC(=O)N1c1ccc(O)cc1 | inactive |

| Structure (SMILES) | outcome |
| --- | --- |
| Cc1nc(Cl)cc(N/N=C/c2ccc(O)cc2)n1 | inactive |
| CCOc1ccc(N2Nc3n[nH]c(N)c3N2)cc1 | inactive |
| Cc1c(NC(=O)CN2CCN(c3ccc(O)cc3)CC2)c(=O)n(-c2ccccc2)n1C | inactive |
| O=C1CC(N2CCN(c3ccc(O)cc3)CC2)C(=O)N1Cc1cccs1 (configuration not stated) | inactive |
| Cc1nc2ccc(N=NN(C)C)cc2[nH]1 | inactive |
| O=C(Cn1c(=O)oc2ccccc21)Nc1n[nH]c(=S)s1 | inactive |
| Cc1cc(C)c2c(CCl)cc(=O)oc2c1 | inactive |
| CCSS(=O)(=O)c1cccc2cccnc12 | inactive |
| O=C1/C(=C/c2ccncc2)SC(=S)N1Nc1ccccc1 | inactive |
| CCc1cc2c(Nc3ccc(O)cc3)nc(C)nc2s1 | inactive |
| Cc1cc(NC(=O)CN2CCN(c3ccc(O)cc3)CC2)no1 | inactive |
| COc1ccc(N2CCN(C(=O)CN(c3ccccc3)S(C)(=O)=O)CC2)cc1 | inactive |
| CCOC(=O)N1CCN(c2ccc(O)cc2)CC1 | inactive |
| O=C(CCC(=O)N1CCN(c2ccc(O)cc2)CC1)c1cccs1 | inactive |
| O=C(c1ccc2ncsc2c1)N1CCN(c2ccc(O)cc2)CC1 | inactive |
| O=C(C1CC1)N1CCN(c2ccc(O)cc2)CC1 | inactive |
| CNC(=O)c1ccc(-c2sc3nc(N4CCOCC4)c4c(c3c2N)CC(C)(C)OC4)o1 | inactive |
| CN1CC(C(=O)O)Cc2c1ccc1ccccc21 (configuration not stated) | inactive |
| COc1cc(C(=O)Nc2ccc(O)cc2)ccc1OC(C)=O | inactive |
| CN(C)c1ccc(NC(N)=S)cc1 | inactive |
| COc1cc(/C=N/NC(=O)c2cccc(S(=O)(=O)N3CCCC3)c2)ccc1O | inactive |
| Cc1nc(-c2ccc(O)c(O)c2)cs1 | inactive |
| Cc1ccc(S(=O)(=O)Nc2nc(C)cc(N/N=C/c3ccc(O)cc3)n2)cc1 | inactive |
| CCOc1cc(/C=C2\SC(=O)N=C2N)ccc1O | inactive |
| Nc1nc2ccc(N3CCOCC3)cc2s1 | inactive |
| COc1cc(C(=O)Nc2ccc(N(C)C)cc2)cc(OC)c1OC | inactive |

| Structure (SMILES) | outcome |
| --- | --- |
| Oc1ccc(-c2csc(Nc3ccccn3)n2)cc1O | inactive |
| CN(C)c1ccc(Nc2nc(-c3cccnc3)cs2)cc1 | inactive |
| Cc1cc(C)nc(SCc2cc(=O)c(OC(=O)c3ccc(S(=O)(=O)N4CCCC4)cc3)co2)n1 | inactive |
| CC(=O)c1cccc(S(=O)(=O)N2CCCC(c3nc(-c4ccc(C)o4)no3)C2)c1 (configuration not stated) | inactive |
| CC(C)c1ccc(S(=O)(=O)N2CCN(CCC(=O)Nc3ccc(N(C)C)cc3)CC2)cc1 | inactive |
| Nc1nc(-c2ccco2)cs1 | inactive |
| Cc1ccsc1/C=N/n1c(-c2cccnc2)n[nH]c1=S | inactive |
| COc1cc(/C=N/NC(=O)c2ccoc2C)cc(OC)c1O | inactive |
| O=C(CCN1C(=O)/C(=C\c2ccco2)SC1=S)Nc1ccc(C(=O)O)c(O)c1 | inactive |
| O=C(CCN1C(=O)/C(=C/c2ccco2)SC1=S)Nc1ccc(C(=O)O)c(O)c1 | inactive |
| COc1cc(/C=N/NC(=O)CSc2ccccn2)ccc1O | inactive |
| Cc1ccc(NC(=O)CN2C(=O)N/C(=C\c3cccn3-c3cccc(C(=O)O)c3)C2=O)cc1 | inactive |
| CN(C)c1ccc(N2C(=O)CC(Nc3ccc(N4CCOCC4)cc3)C2=O)cc1 (configuration not stated) | inactive |
| Oc1ccc(/C=N/Nc2nccnc2Cl)cc1 | inactive |
| Cc1cc(O)ccc1N/C=C1\CCCC1=O | inactive |
| O=c1c2c([N+](=O)[O-])cc([N+](=O)[O-])cc2sn1Cc1ccccc1 | inactive |
| CC1(C)N([O-])c2cc([N+](=O)[O-])ccc2[N+]1=O | inactive |
| Cn1c(SCC(=O)c2ccc(O)c(O)c2)nnc1-c1cccs1 | inactive |
| O=c1cc(-c2ccc(Br)cc2)[nH][nH]1 | inactive |
| O=C(NC(=S)Nc1ccc(O)cc1)c1ccccc1Cl | inactive |
| COc1cc(/C=N/Nc2nc3ccccc3[nH]2)cc(OC)c1O | inactive |
| Nc1ccc2nc(CCCCCCCCc3nc4ccc(N)cc4[nH]3)[nH]c2c1 | inactive |
| Cc1ccnc(-n2sc3ccccc3c2=O)n1 | inactive |
| O=c1c2ccccc2sn1-c1nccs1 | inactive |
| COc1ccc(/C=N/NC(=O)c2ccoc2C)cc1O | inactive |
